PubChem BioAssay (EPA / NIEHS)
Activity calls are given as the source filed them. The calls were made as follows: active = hit-call score of the fitted dose curve at least 0.9, where 1 is the maximum; inactive = score below 0.9.

How the values were obtained:
[1] = ATG_E_Box_CIS: Attagene CIS-FACTORIAL HepG2 Assay for human Enhancer Box (E-box) (AID 2282936); details: HepG2 E-box cis-reporter transcription, actives raise or lower the signal
Summary of the method: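 In this cell-based setup, HepG2 cells bearing transfected promoter-driven reporter units were exposed to chemicals for 24 h; reporter transcripts were amplified, 6-FAM-labelled, cut with HpaI and sized by capillary electrophoresis.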

[2] = ATG_M_61_CIS: Attagene CIS-FACTORIAL HepG2 Assay for M61 Transcription Factor (Internal Marker) (AID 2282937); details: HepG2 Attagene CIS-FACTORIAL M61 internal marker reporter; actives raise or lower the signal
Summary of the method: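 Human liver HepG2, transient MRTU transfection (cis promoter elements), 24 h compound. Total RNA → oligo(dT) RT → PCR → FAM label → HpaI → CE. Internal background marker; bidirectional fitting, DMSO = baseline.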

[3] = ATG_EGR_CIS: Attagene CIS-FACTORIAL HepG2 Assay for human Early Growth Response 1 (EGR1) (AID 2282938); details: HepG2 Attagene CIS-FACTORIAL EGR reporter mRNA; actives raise or lower the signal
Summary of the method: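 Transient transfection of human HepG2 with multiple cis-regulated reporter units, chemical exposure 24 h, total RNA isolated. Reverse transcription, PCR, fluorescent labelling and capillary electrophoresis quantify reporter transcripts; activity fitted bidirectionally against DMSO.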

[4] = ATG_M_19_CIS: Attagene CIS-FACTORIAL HepG2 Assay for M19 Transcription Factor (Internal Marker) (AID 2282939); details: HepG2 Attagene CIS-FACTORIAL M19 internal marker reporter; actives raise or lower the signal
Summary of the method: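 Chemical-treated HepG2 (24 h) with MRTU constructs; reporter transcripts detected by fluorescent RT-PCR fragment analysis on capillary electrophoresis. Internal background marker, DMSO as baseline.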

[5] = ATG_ERE_CIS: Attagene CIS-FACTORIAL HepG2 Assay for Estrogen Response Element (ERE) (AID 2282940); details: HepG2 ERE cis-reporter, Attagene RNA transcript; actives raise or lower the signal
Summary of the method: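 Human liver cells (HepG2) bearing transiently transfected, promoter-regulated reporter units were exposed 24 h. Reporter mRNA induction was detected by capillary electrophoresis of labelled RT-PCR products and fitted bidirectionally to DMSO.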

[6] = ATG_Ets_CIS: Attagene CIS-FACTORIAL HepG2 Assay for human Erythroblast Transformation Specific (ETS) (AID 2282941); details: HepG2 ETS cis-reporter transcription, actives raise or lower the signal
Summary of the method: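 Cis-regulated reporter mRNA induction in HepG2 (transient transfection), 24 h exposure, RT-PCR plus capillary electrophoresis detection; DMSO serves as negative control and baseline.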

[7] = biological target: Hepatocyte nuclear factor 3-beta (Homo sapiens) (UniProt Q9Y261); assay: ATG_FoxA2_CIS: Attagene CIS-FACTORIAL HepG2 Assay for human Forkhead box A2 (FOXA2) (AID 2282942); details: HepG2 cis-reporter transcription factor activity, 24 h; actives raise or lower the signal
Sequence of Hepatocyte nuclear factor 3-beta (Homo sapiens) (Q9Y261 whole entry, looked up): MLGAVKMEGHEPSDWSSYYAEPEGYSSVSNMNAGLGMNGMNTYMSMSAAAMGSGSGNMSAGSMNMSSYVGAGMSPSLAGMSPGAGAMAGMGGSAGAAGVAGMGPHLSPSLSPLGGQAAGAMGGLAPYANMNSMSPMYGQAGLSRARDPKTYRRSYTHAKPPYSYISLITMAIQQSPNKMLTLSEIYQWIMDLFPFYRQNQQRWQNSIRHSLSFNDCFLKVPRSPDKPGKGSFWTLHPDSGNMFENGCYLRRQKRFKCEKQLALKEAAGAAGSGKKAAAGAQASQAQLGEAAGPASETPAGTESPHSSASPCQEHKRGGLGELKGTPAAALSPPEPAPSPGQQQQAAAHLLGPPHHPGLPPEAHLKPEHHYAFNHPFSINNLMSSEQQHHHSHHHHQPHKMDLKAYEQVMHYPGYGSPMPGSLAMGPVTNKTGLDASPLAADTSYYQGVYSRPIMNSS
Summary of the method: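 Transient MRTU transfection of HepG2 liver cells; 24 h treatment; total RNA → oligo(dT) RT → PCR → FAM primer extension → HpaI cut → CE. Bidirectional fit vs DMSO.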

[8] = ATG_FoxO_CIS: Attagene CIS-FACTORIAL HepG2 Assay for human Forkhead box O (FoxO) (AID 2282943); details: HepG2 Attagene cis-reporter, FoxO element, mRNA; actives raise or lower the signal
Summary of the method: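 HepG2 cells transiently transfected with cis-element-driven reporter units report endogenous FoxO activity. After 24 h chemical exposure, reporter mRNA quantified by RT-PCR, fluorescent labeling, HpaI digestion and capillary electrophoresis; bidirectional fit versus DMSO.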

[9] = ATG_GATA_CIS: Attagene CIS-FACTORIAL HepG2 Assay for human GATA Binding Protein (AID 2282944); details: HepG2 GATA cis-element reporter, Attagene multiplex mRNA; actives raise or lower the signal
Summary of the method: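 Transfected cis-reporter HepG2 cells were treated with chemicals for 24 hours. Total RNA was then converted to cDNA, amplified with reporter-specific primers and analysed by fluorescent capillary electrophoresis, using DMSO-treated wells as baseline.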

[10] = ATG_GLI_CIS: Attagene CIS-FACTORIAL HepG2 Assay for human Zinc Finger Protein GLI1 (AID 2282945); details: HepG2, Attagene cis-factorial reporter mRNA, GLI element; actives raise or lower the signal
Summary of the method: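 Transiently transfected HepG2 cells report endogenous transcription factor activity via cis-element-driven reporter units. After 24 h compound exposure, reporter mRNA was measured by RT-PCR with capillary electrophoresis; bidirectional fitting against DMSO baseline.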

[11] = ATG_ISRE_CIS: Attagene CIS-FACTORIAL HepG2 Assay for human Interferon Regulatory Factor 1 (IRF1) binding to an Interferon-Stimulated Response Element (ISRE) (AID 2282948); details: HepG2 ISRE cis-reporter (Attagene), mRNA transcription readout; actives raise or lower the signal
Summary of the method: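 Multiplexed mRNA reporter readout in human liver HepG2 cells: cis-element-driven reporters transfected, compound added for 24 h, transcripts amplified, fluorescently labelled and sized by capillary electrophoresis; curve fitting bidirectional against DMSO.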

[12] = ATG_M_32_CIS: Attagene CIS-FACTORIAL HepG2 Assay for M32 Transcription Factor (Internal Marker) (AID 2282949); details: HepG2 Attagene cis-factorial M32 reporter, mRNA; actives raise or lower the signal;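 also: background control marker of the multiplexed CIS panel rather than a real target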
Summary of the method: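 HepG2 transfectants (cis-regulated reporter transcription units) dosed 24 h. Reporter mRNA by RT-PCR plus CE, analysed as gain or loss relative to DMSO.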

[13] = ATG_M_06_CIS: Attagene CIS-FACTORIAL HepG2 Assay for M06 Transcription Factor (Internal Marker) (AID 2282950); details: HepG2 Attagene CIS-FACTORIAL M06 internal marker reporter; actives raise or lower the signal
Summary of the method: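 Cells (HepG2, transiently carrying cis-driven reporter units) receive chemical for 24 h before RNA isolation. Reporter cDNA is PCR-amplified, FAM-labelled by primer extension, HpaI-digested and sized on a capillary analyser.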

[14] = biological target: Hypoxia-inducible factor 1-alpha (Homo sapiens) (UniProt Q16665); assay: ATG_HIF1a_CIS: Attagene CIS-FACTORIAL HepG2 Assay for human Hypoxia Inducible Factor 1 (HIF1A) (AID 2282951); details: HepG2 Attagene cis-factorial HIF1a reporter transcription; actives raise or lower the signal
Sequence of Hypoxia-inducible factor 1-alpha (Homo sapiens) (Q16665 whole entry, looked up, the tested form may be a part): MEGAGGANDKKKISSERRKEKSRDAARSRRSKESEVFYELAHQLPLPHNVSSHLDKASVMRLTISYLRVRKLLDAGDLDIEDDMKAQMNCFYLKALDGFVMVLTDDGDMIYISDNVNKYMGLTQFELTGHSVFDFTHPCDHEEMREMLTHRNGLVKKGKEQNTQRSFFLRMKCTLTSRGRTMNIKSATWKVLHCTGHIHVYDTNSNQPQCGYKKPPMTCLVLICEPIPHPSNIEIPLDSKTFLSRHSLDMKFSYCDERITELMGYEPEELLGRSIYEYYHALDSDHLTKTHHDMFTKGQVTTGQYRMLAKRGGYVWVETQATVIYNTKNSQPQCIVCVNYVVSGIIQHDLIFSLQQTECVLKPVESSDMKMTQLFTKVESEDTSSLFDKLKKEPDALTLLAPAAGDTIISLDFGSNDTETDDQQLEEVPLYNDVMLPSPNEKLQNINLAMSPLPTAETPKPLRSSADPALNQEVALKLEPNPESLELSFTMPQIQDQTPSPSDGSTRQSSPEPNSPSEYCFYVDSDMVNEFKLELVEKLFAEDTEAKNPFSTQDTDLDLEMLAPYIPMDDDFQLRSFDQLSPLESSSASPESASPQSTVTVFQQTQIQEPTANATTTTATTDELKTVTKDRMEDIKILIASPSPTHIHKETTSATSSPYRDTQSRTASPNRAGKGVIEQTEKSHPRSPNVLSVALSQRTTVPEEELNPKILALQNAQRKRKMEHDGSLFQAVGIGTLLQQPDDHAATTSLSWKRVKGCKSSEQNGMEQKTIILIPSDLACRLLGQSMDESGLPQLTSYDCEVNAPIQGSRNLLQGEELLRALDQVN
Summary of the method: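 Transient MRTU transfection of human HepG2 liver cells, 24 h compound treatment, then total RNA isolation, oligo(dT) reverse transcription, PCR amplification, fluorescent labelling and capillary electrophoresis of reporter fragments. Gain or loss relative to DMSO.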

[15] = biological target: Hepatocyte nuclear factor 6 (Homo sapiens) (UniProt Q9UBC0); assay: ATG_HNF6_CIS: Attagene CIS-FACTORIAL HepG2 Assay for human Hepatocyte Nuclear Factor 6 (HNF6) (AID 2282952); details: HepG2 Attagene cis-factorial HNF6 reporter transcription; actives raise or lower the signal
Sequence of Hepatocyte nuclear factor 6 (Homo sapiens) (Q9UBC0 whole entry, looked up): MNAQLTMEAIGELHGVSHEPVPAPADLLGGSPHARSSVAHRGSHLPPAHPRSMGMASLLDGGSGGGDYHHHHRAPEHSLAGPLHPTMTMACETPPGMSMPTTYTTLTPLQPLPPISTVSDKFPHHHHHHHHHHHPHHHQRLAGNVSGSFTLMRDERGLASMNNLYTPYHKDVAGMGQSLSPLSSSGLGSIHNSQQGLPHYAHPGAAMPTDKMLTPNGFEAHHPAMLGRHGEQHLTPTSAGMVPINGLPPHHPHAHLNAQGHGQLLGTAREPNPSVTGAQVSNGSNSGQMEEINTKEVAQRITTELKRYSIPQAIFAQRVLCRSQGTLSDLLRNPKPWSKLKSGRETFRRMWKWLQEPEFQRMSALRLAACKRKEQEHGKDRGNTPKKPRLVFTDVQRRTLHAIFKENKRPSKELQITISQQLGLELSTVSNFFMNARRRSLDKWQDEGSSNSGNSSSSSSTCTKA
Summary of the method: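 Activity values derive from bidirectional fitting against DMSO of reporter mRNA levels, measured by capillary electrophoresis of labelled RT-PCR products from HepG2 cells exposed 24 h.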

[16] = biological target: Heat shock factor protein 1 (Homo sapiens) (UniProt Q00613); assay: ATG_HSE_CIS: Attagene CIS-FACTORIAL HepG2 Assay for human Heat Shock Transcription Factor 1 (HSE) (AID 2282953); details: HepG2 HSE cis-reporter, Attagene RNA transcription; actives raise or lower the signal
Sequence of Heat shock factor protein 1 (Homo sapiens) (Q00613 whole entry, looked up): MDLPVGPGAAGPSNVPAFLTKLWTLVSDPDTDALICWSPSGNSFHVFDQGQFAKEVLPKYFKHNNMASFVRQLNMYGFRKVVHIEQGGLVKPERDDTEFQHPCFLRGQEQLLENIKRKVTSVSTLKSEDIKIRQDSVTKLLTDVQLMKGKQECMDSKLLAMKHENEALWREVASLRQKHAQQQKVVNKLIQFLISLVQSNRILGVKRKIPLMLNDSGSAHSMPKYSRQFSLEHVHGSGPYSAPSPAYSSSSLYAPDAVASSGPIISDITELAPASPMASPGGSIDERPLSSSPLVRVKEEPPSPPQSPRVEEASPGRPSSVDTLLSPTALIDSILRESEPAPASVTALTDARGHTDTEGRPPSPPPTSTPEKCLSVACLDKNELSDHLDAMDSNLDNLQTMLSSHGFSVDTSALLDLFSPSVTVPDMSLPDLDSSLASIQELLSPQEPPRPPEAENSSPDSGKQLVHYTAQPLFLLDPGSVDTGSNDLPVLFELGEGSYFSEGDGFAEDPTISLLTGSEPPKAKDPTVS
Summary of the method: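 Liver-derived HepG2 cells carry transiently introduced multiple reporter units governed by cis promoters. Reporter RNA measured 24 h post-dose through reverse transcription, PCR amplification, fluorescent labelling and capillary electrophoresis, normalised to DMSO.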

[17] = ATG_MRE_CIS: Attagene CIS-FACTORIAL HepG2 Assay for human Metal Responsive Element (MRE) (AID 2282954); details: HepG2 MRE cis-reporter transcription, Attagene multiplex; actives raise or lower the signal
Summary of the method: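 Measured here is mRNA induction from an MRE cis-element reporter in HepG2 after 24 h, quantified by fluorescence of labelled RT-PCR products on capillary electrophoresis; gain- and loss-of-signal fits use DMSO as baseline.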

[18] = ATG_PBREM_CIS: Attagene CIS-FACTORIAL HepG2 Assay for human Phenobarbital-responsive Enhancer Module (PBREM) (AID 2282955); details: HepG2 PBREM cis-reporter, Attagene multiplexed transcription; actives raise or lower the signal
Summary of the method: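 Endogenous transcription factors in human liver HepG2 cells drive a PBREM cis-element reporter, whose transcript level after 24 h treatment is quantified by RT-PCR with capillary electrophoresis; activity fitted in both directions against DMSO.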

[19] = biological target: Bile acid receptor (Homo sapiens) (UniProt Q96RI1); assay: ATG_IR1_CIS: Attagene CIS-FACTORIAL HepG2 Assay for human Nuclear Receptor Subfamily 1 Group H Member 4 (NR1H4), IR1 submotif (AID 2282946); details: IR1 reporter transcription, actives raise or lower the signal
Sequence of Bile acid receptor (Homo sapiens) (Q96RI1 whole entry, looked up): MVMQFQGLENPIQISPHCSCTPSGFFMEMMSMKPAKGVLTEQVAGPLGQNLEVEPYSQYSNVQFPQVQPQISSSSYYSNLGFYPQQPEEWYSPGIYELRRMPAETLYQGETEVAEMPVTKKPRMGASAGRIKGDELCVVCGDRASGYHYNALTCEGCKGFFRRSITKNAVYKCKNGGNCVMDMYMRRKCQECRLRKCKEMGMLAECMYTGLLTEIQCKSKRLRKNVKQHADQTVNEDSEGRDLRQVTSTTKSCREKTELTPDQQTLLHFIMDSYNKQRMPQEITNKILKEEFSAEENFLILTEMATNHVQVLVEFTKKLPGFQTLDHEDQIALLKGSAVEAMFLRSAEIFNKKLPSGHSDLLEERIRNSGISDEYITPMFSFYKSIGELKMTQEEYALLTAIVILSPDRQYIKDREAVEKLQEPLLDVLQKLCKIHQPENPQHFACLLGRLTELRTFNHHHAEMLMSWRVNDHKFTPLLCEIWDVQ
Summary of the method: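 Fluorescence of capillary-separated, HpaI-digested RT-PCR reporter products gave IR1-element mRNA induction in HepG2 cells 24 h after dosing. Endogenous transcription factors drove the cis-regulated reporters; activity was fitted bidirectionally against DMSO.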

[20] = ATG_GRE_CIS: Attagene CIS-FACTORIAL HepG2 Assay for human Glucocorticoid Response Elements (GRE) (AID 2282947); details: HepG2 GRE cis-reporter, Attagene multiplex mRNA; actives raise or lower the signal
Summary of the method: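 Fluorescence intensity of reporter-specific cDNA fragments, separated by capillary electrophoresis, provides the signal. Constructs carry cis-regulating promoters in transiently transfected HepG2 liver cells; 24 h incubation; fitting is bidirectional against DMSO.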

Measured: AC50

Nc1c(S(=O)(=O)O)cc(Br)c2c1C(=O)c1ccccc1C2=O
inactive: [1] | [2] | [3] | [4] | [6] | [7] | [8] | [9] | [10] | [11] | [12] | [13] | [14] | [15] | [16]
active: [5] 31.9 µM | [17] 58 µM

Cc1[nH]c(=O)c(C#N)cc1-c1ccncc1
inactive: [1] | [2] | [3] | [4] | [5] | [6] | [7] | [8] | [9] | [10] | [11] | [12] | [13] | [15] | [16] | [17] | [18]

O=C(CC(=O)c1ccccc1)c1ccccc1
active: [1] 42.5 µM | [3] 100 µM | [9] 171 µM | [10] 157 µM | [11] 95.9 µM | [14] 33.5 µM | [15] 145 µM | [16] 145 µM | [17] 136 µM
inactive: [2] | [4] | [6] | [7] | [8] | [19] | [20] | [12] | [13]

Cc1ccc(C)o1
inactive: [1] | [2] | [3] | [4] | [6] | [7] | [8] | [9] | [10] | [19] | [20] | [11] | [12] | [13] | [14] | [15] | [16] | [17] | [18]

CC(=O)CC(=O)Nc1ccccc1
inactive: [1] | [2] | [3] | [4] | [6] | [7] | [8] | [9] | [10] | [19] | [20] | [11] | [12] | [13] | [15] | [16] | [17]
active: [14] 24.2 µM

CS(=O)(=O)OCCCCOS(C)(=O)=O
inactive: [1] | [2] | [3] | [4] | [5] | [6] | [7] | [8] | [9] | [10] | [11] | [12] | [13] | [14] | [15] | [16] | [17]

C=CC(=O)OCCCC
inactive: [1] | [2] | [3] | [4] | [6] | [7] | [8] | [9] | [10] | [19] | [20] | [11] | [12] | [13] | [14] | [15] | [16] | [17] | [18]

CC(=O)O[C@H]1C[C@@H]2CC[C@@]1(C)C2(C)C
inactive: [1] | [2] | [3] | [4] | [6] | [7] | [8] | [9] | [10] | [19] | [20] | [11] | [12] | [13] | [14] | [15] | [16] | [17] | [18]
